Only some compounds are listed: those with a hit (about 2.5% of all), similar ones and a draw of the others.
Mot1-301 SUMO – yeast Mot1-301 growth rescue at high temperature, primary screen, SUMOylation pathway inhibitor project, S. cerevisiae, ATP luminescence, 38.5C. S. cerevisiae Mot1-301 growth rescue; percent above DMSO median, 100 means doubled. growth rescue, % at 18.8 µM. hit rate 1% among 320,000. AID 2716, 2010;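 active = every valid replicate shows activation above 250% relative to neutral control wells; inactive = the rest, any valid replicate at or below 250%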
AI-2 QS modul – Vibrio harveyi AI-2 quorum sensing modulators, primary screen, JMH597 strain, luminescence/OD600 ratio; Vibrio harveyi JMH597 AI-2 luminescence/OD600 ratio, 9 h; active compounds read low; strain lacks LuxN and CqsS sensors; 0 = neutral-control median; activity change, % at 7.5 µM; hit rate 0.4% among 300,000; AID 2094, 2009; in the data active = activity change below about -75%, passing the limit was not always enough;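 also: luminescence divided by OD600 gain over 9 h not by final OD600 alone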
Efflux pump inh – inhibitors of Candida efflux pumps in yeast, primary screen, S. cerevisiae, Nile Red, multiplex. S. cerevisiae Candida pump triplex. inhibition, % at 10 µM. hit rate 0.44% among 330,000. AID 485275, 2010;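 active = plate passing quality check with inhibition over a set limit, or well fluorescence over plate mean plus 4 SD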;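 also: Nile Red retained in pooled yeast measured as flow cytometry median fluorescence; higher means more Nile Red kept so more efflux inhibition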
ATG4B inh – ATG4B protease inhibitors, primary screen, biochemical, fluorescence, uHTS; hit rate 0.51% among 340,000; ATG4B cleavage of LC3-PLA2, NBD-HPC fluorescence, 1 h; inhibition, % at 8.33 µM; in the data active = inhibition above about 40%
Target sequence (Q9Y4P1 whole entry, looked up): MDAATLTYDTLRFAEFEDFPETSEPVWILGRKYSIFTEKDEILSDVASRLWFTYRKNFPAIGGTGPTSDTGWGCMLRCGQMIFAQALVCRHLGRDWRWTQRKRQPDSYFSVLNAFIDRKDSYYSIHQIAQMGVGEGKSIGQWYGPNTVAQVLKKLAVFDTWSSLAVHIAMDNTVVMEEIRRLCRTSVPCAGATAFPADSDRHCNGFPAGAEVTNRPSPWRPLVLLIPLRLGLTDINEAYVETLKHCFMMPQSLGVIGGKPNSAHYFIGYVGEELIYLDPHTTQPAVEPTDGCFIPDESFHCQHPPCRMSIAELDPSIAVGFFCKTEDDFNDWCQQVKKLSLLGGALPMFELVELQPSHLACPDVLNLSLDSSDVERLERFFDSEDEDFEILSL
V-ATPase pHluor – regulators of yeast V-ATPase proton pumping, primary screen, pHLuorin cytosolic pH fluorescence; hit rate 0.37% among 350,000; S. cerevisiae; AID 504577, 2011; response, % at 10 µM; in the data active = response mostly above about 7.3%, no sharp cut-off; inactive = mostly below about 5.4%; also: actives read high
Of the large screens only hits and unclear results are named; the others gave an inactive call.

Cc1c(Nc2nc(-c3ccc(Cl)cc3)cs2)c(=O)n(-c2ccccc2)n1C	AI-2 QS modul -86
CC(=O)OC[C@]12CC[C@H]3[C@@](C)(CC[C@H]4C(C)(C)CCC[C@]34C)[C@@H]1C[C@H](C1=CC(=O)O[C@H]1OC(C)=O)O2	Mot1-301 SUMO 910.1 (no result: AI-2 QS modul, ATG4B inh, V-ATPase pHluor)
CCc1ccc(C(=O)C(C)OC(=O)CNS(=O)(=O)c2ccc(C)cc2)cc1 (stereo not given)	none
N#C/C(=N\Nc1cccc2ccccc12)c1nnc2n1CCCCC2	Mot1-301 SUMO active
CCOCC(=O)N1CCC(Cc2ccccc2)CC1	none
CCOc1c(Br)cc(C(N)=O)cc1OC	none
CN1CCN(CC(=O)N2CCn3c4c(c5cc(C6CCCCC6)ccc53)CCCC42)CC1 (stereo not given)	Mot1-301 SUMO 500.4
O=C1/C(=C\c2cccc([N+](=O)[O-])c2O)SC(=S)N1Cc1ccccc1	ATG4B inh 46.8
O=C(CCCc1c[nH]c2ccccc12)Nc1ccc(S(=O)(=O)Nc2ncccn2)cc1	Mot1-301 SUMO 759
O=C(N/N=C\c1ccc(-c2ccccc2[N+](=O)[O-])o1)C1COc2ccccc2O1 (stereo not given)	none
CCCNC(=O)c1ccc2c(c1)C1C3CCC(C3)C1C(c1ccccc1)N2 (stereo not given)	V-ATPase pHluor 18.6
O=C(/C=C/c1ccco1)NCc1ccc2c(c1)OCO2	AI-2 QS modul -77
O=C1/C(=C\c2cc(Br)cc(Br)c2O)SC(=S)N1Cc1ccccc1	Efflux pump inh 1.5
CSc1ncnc2c1ncn2CCCNc1ccc(C)c(C)c1	none (no result: Mot1-301 SUMO, AI-2 QS modul, Efflux pump inh, ATG4B inh)
CCn1c(SCC(=O)N2CCCc3ccccc32)nc2c(c1=O)SC(C)C2 (stereo not given)	V-ATPase pHluor 16 (no result: AI-2 QS modul)
Cc1ccc(NC(=O)CN(C)C(=O)c2ccccc2Sc2ccccc2C#N)cc1	none
CCOC(=O)C1C(=O)CC(C)(O)C(C(=O)OCC)C1c1ccc([N+](=O)[O-])cc1 (stereo not given)	none
Cc1ccc(CNC(=O)C2CCC(=O)N(CC3CCCCC3)C2)o1 (stereo not given)	none
CC(=O)N1CCN(S(=O)(=O)c2cccc(C(=O)NC3CCCC3)c2)CC1	none (no result: AI-2 QS modul)
COc1ccc([N+](=O)[O-])cc1N(CC(=O)N1CCOCC1)S(C)(=O)=O	none
Cc1ccc2c(c1)[nH]c1c(=O)n(Cc3ccccn3)cnc12	none
CCCN(C(=O)CSc1ccccc1C(=O)O)C1CCS(=O)(=O)C1 (stereo not given)	V-ATPase pHluor 14.6 (no result: AI-2 QS modul)
COc1ccccc1C(=O)N/N=C/c1ccc2c(c1)OCO2	Mot1-301 SUMO 301.2
COc1ccc(-c2cc(C(F)F)n3ncc(C(=O)N4CCN(C(=O)c5ccco5)CC4)c3n2)cc1	Efflux pump inh 0.8
CN(CCc1ccccn1)c1ncnc2[nH]ncc12	none (no result: AI-2 QS modul)
CSc1ccccc1NC(=O)CN(c1cccc(C)c1)S(C)(=O)=O	V-ATPase pHluor 13.1
CN1CCCC(OC(=O)c2cc(Br)ccc2Cl)C1 (stereo not given)	Mot1-301 SUMO 260.3
Cc1cc(CN2CCC(N3CCC(C(=O)NC4CC4)CC3)CC2)cc(C)c1O	none
O=C(NCc1ccco1)C1CC(=O)N(c2cccc(Cl)c2)C1 (stereo not given)	none
COc1cc(/C=C(\C#N)c2nc3ccc(C)cc3[nH]2)c([N+](=O)[O-])cc1OC	none
C=C(NC(=O)C(=C)NC(=O)c1csc(C2=NC3c4csc(n4)C4NC(=O)c5csc(n5)C([C@@](C)(O)C(C)O)NC(=O)C5CSC(=N5)/C(=C\C)NC(=O)C(C(C)O)NC(=O)c5csc(n5)[C@]3(CC2)NC(=O)C(C)NC(=O)C(=C)NC(=O)C(C)NC(=O)C(C(C)CC)NC2C=Cc3c(C(C)O)cc(nc3C2O)C(=O)OC4C)n1)C(N)=O (stereo not given in full)	Efflux pump inh 1.1 (no result: AI-2 QS modul, ATG4B inh, V-ATPase pHluor)
CCOC(=O)C1CCN(C(=O)c2cccc(S(=O)(=O)NCc3ccccc3)c2)CC1	none (no result: AI-2 QS modul)
CCOc1ccc(CNc2ccc(CNc3ncn[nH]3)cc2)cc1	Mot1-301 SUMO 342.1
Cc1nc2nc(CCNS(=O)(=O)c3ccc(Cl)cc3)cn2nc1C	V-ATPase pHluor 13
O=C(O)c1cc(Br)ccc1NS(=O)(=O)c1cccc2nsnc12	none
CSCc1c(C(=O)OCC(=O)c2ccc[nH]2)oc2ccccc12	ATG4B inh 46.2 (no result: Mot1-301 SUMO, AI-2 QS modul, Efflux pump inh)
Cc1nn(C)cc1CNC(=O)Nc1cccc(Cl)c1	Mot1-301 SUMO 347.6
COc1ccccc1C(=O)Nc1ccncc1	none
COc1cc(CNCc2c[nH]c3ccccc23)cc(OC)c1	none
Cc1ccc(CNC(=O)NC2CCCCC2)cc1	AI-2 QS modul -89 (no result: Mot1-301 SUMO)
CC(C)(C)OC(=O)N[C@@H](Cc1ccccc1)c1nnc(S(=O)(=O)Cc2cccc(F)c2)o1	Mot1-301 SUMO 275 (no result: V-ATPase pHluor)
CC(=O)Nc1ccc(NC(=O)C2CCCN2C(=O)Nc2ccc(F)c([N+](=O)[O-])c2)cc1 (stereo not given)	none
COc1ccccc1NC(=O)C(NC(=O)OC(C)(C)C)C(C)OCc1ccccc1 (stereo not given)	none
CCn1nnnc1SCC(=O)N1CCCc2ccccc21	V-ATPase pHluor 24
CCN(CC)CCCNC(=O)C1CCC(CNS(=O)(=O)c2c(C)cc(C)cc2C)CC1 (stereo not given)	none
Cc1ccccc1-c1nc(CN2CCC(C(=O)NCCCN3CC(C)CC(C)C3)CC2)c(C)o1 (stereo not given)	Mot1-301 SUMO 559
O=C(/C(=C\c1ccccc1)c1nc2ccccc2[nH]1)c1ccc(Cl)cc1	Mot1-301 SUMO active
Cc1nnc(SCC(=O)NCC2COc3ccccc3O2)s1 (stereo not given)	none (no result: AI-2 QS modul)
COc1ccc(OC)c(NC(=O)C2C3CCC(O3)C2C(=O)O)c1 (stereo not given)	none (no result: ATG4B inh, V-ATPase pHluor)
CC1(C)CC(=O)C(CC2C(=O)CC(C)(C)CC2=O)C(=O)C1	none
O=C(O)CCC(=O)Nc1ccc(F)cc1	none
Cc1ccc(-n2c(Cc3cccn3C)nnc2SCC(=O)NCc2ccc3c(c2)OCO3)cc1	none (no result: Mot1-301 SUMO)
O=C(NCc1cccs1)Nc1cccc(Cl)c1	AI-2 QS modul -90.7
NC(=O)c1ncc(C(F)(F)F)cc1Oc1cccc(C(F)(F)F)c1	Mot1-301 SUMO 309.3
Cc1ccc(S(=O)(=O)N2CCCN(C(=O)c3cc4ccccc4[nH]3)CC2)cc1	none
Cc1ccc(Nc2nc(-c3sc(N)nc3C)cs2)cc1	V-ATPase pHluor 14
Oc1cccc2ccc(Nc3ccccn3)nc12	AI-2 QS modul -86

Assay outcomes deposited in PubChem by several laboratories.
